Source: PubChem BioAssay (EPA / NIEHS)
Activity calls are given as the source filed them. How the source made its calls, unless noted: active means hit-call score of the fitted dose curve at least 0.9, where 1 is the maximum; inconclusive means response in the unintended direction; inactive means score below 0.9.

The molecules below were run against Estrogen receptor beta (Homo sapiens) (UniProt Q92731) (assay: OT_ER_ERbERb_1440: Odyssey Thera (OT) 24-hour HEK293T Protein-Complementation Assay for Estrogen Receptor-beta/-beta Homodimer (AID 2283380);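 further: fluorescence gain from ER beta LBD homodimer complementation read by laser scanning cytometry; scored as signal increase over DMSO baseline for both agonists and antagonists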).
Sequence of Estrogen receptor beta (Homo sapiens) (Q92731 whole entry, looked up, the tested form may be a part): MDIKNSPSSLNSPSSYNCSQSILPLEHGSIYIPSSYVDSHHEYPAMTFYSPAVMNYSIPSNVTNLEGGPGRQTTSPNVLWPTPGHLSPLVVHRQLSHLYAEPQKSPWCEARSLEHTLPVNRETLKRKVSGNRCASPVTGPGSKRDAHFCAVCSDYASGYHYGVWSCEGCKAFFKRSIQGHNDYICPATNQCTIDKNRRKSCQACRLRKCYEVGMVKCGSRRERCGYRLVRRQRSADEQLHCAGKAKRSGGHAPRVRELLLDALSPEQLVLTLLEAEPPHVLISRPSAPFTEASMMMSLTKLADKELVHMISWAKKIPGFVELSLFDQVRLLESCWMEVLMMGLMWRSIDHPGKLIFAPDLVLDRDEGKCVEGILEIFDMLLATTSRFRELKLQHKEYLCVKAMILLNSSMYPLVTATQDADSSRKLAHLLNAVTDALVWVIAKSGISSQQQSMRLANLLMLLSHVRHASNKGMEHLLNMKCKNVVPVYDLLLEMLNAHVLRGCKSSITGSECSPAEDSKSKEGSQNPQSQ
Method in brief: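 HEK293T cells stably expressing human ER-beta LBD (aa 310-547) PCA homodimer pair, dosed 24 h; formaldehyde-fixed, Draq5-stained. Readout: increase in nuclear (agonist) or nuclear plus cytoplasmic (antagonist) fluorescence intensity versus DMSO, gain-of-signal fitting.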
For `CC(C)Oc1cccc(NC(=O)c2ccccc2C(F)(F)F)c1`, the outcome was “inactive”.
With `C=CCOC(=O)C(C)(C)OC(=O)c1cc(-n2c(=O)cc(C(F)(F)F)n(C)c2=O)ccc1Cl` the outcome was “inactive”.
With `CC(C)N1C(=O)N(c2ccccc2)CSC1=NC(C)(C)C` the AC50 was 27.7 µM (active).
`O=C(Nc1ccccc1-c1ccc(Cl)cc1)c1cccnc1Cl` was tested, and the outcome was “inactive”.
With `Cc1ccc(N=CN(C)C=Nc2ccc(C)cc2C)c(C)c1` the outcome was “inactive”.
`O=c1n(Cl)c(=O)n(Cl)c(=O)n1Cl` was tested, and the outcome was “inactive”.
`CS(=O)(=O)c1ccc(C(=O)C2C(=O)CCCC2=O)c([N+](=O)[O-])c1` was tested, and the outcome was “inactive”.
In the case of `Nc1c(Cl)c(F)nc(OCC(=O)O)c1Cl`, the outcome is reported as “inactive”.
With `CC(C)Nc1nc(Cl)nc(NC(C)C)n1` the outcome was “inactive”.
For `CCCN(CC)CC1COC2(CCC(C(C)(C)C)CC2)O1` (stereo not given), the outcome was “inactive”.
With `Clc1cccc(C(Cl)(Cl)Cl)n1` the outcome was “inactive”.
With `Cc1nc(N(C)C)nc(OC(=O)N(C)C)c1C` the outcome was “inactive”.
`CCCCOCN(C(=O)CCl)c1c(CC)cccc1CC` was tested, and the outcome was “inactive”.
For `CNC(=O)N(C)c1nnc(C(C)(C)C)s1`, the outcome was “inactive”.
In the case of `COC(=O)NS(=O)(=O)c1ccc(N)cc1`, the outcome is reported as “inactive”.
In the case of `CCOc1nc(C(Cl)(Cl)Cl)ns1`, the outcome is reported as “inactive”.
In the case of `COc1cc(OC)nc(NC(=O)NS(=O)(=O)c2ncccc2OCC(F)(F)F)n1`, the outcome is reported as “inactive”.
With `CCN(CC)c1nc(C)cc(OP(=S)(OC)OC)n1` the AC50 was 50 µM (active).
`CCNP(=S)(OC)O/C(C)=C/C(=O)OC(C)C` (stereo not given) was tested, and the outcome was “inactive”.
`Nc1c(Cl)c(Cl)nc(C(=O)O)c1Cl` was tested, and the outcome was “inactive”.
`CCC(C)n1c(=O)[nH]c(C)c(Br)c1=O` (stereo not given) was tested, and the outcome was “inactive”.
In the case of `CCSC(=O)N1CCCCCC1`, the outcome is reported as “inactive”.
For `N#Cc1c(Cl)cccc1Cl`, the outcome was “inactive”.
For `CN/C(=N\[N+](=O)[O-])NCc1cnc(Cl)s1`, the outcome was “inactive”.
With `CS(=O)(=O)c1cc(C(F)(F)F)ccc1C(=O)c1cnoc1C1CC1` the outcome was “inactive”.
`O=C(O)c1c(Cl)ccc2cc(Cl)cnc12` was tested, and the outcome was “inactive”.
With `COc1cc(Cl)c(OC)cc1Cl` the outcome was “inactive”.
For `COCC(=O)N(c1c(C)cccc1C)C(C)C(=O)OC` (stereo not given), the outcome was “inactive”.
For `COP(=O)(OC)O/C(C)=C/C(=O)N(C)C`, the outcome was “inactive”.
`Nc1cnn(-c2ccccc2)c(=O)c1Cl` was tested, and the outcome was “inactive”.
In the case of `O=C1C2CC=CCC2C(=O)N1SC(Cl)(Cl)Cl` (stereo not given), the outcome is reported as “inactive”.

These molecules were tested against Estrogen receptor (Homo sapiens) (UniProt P03372) (assay: OT_ERa_GFPERaERE_0480: Odyssey Thera (OT) 8-hour HeLa Transcription Induction Assay for Estrogen Receptor (AID 2283381; active means hit-call score of the fitted dose curve at least 0.9, where 1 is the maximum; inactive means score below 0.9)).
Sequence of Estrogen receptor (Homo sapiens) (P03372 whole entry, looked up): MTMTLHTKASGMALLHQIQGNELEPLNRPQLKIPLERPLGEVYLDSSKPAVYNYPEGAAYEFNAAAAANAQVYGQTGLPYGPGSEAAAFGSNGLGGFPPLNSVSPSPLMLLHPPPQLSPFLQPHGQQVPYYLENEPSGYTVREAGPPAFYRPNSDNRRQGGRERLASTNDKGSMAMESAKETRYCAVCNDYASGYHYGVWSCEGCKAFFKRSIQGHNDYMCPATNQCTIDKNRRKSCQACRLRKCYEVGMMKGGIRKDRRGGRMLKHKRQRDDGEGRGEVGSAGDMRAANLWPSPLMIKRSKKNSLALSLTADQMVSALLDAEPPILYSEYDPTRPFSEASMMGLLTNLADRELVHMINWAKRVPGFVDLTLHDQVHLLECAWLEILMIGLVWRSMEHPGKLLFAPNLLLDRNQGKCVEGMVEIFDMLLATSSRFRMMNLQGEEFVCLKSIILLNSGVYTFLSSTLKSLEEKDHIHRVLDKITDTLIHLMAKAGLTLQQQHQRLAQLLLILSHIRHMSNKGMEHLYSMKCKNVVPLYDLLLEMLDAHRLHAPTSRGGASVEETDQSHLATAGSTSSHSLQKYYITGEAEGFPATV
Method in brief: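 GFP-ERE reporter, HeLa, 8 h exposure. Readout: fluorescence microscopy, high-content image analysis. Fit direction positive vs DMSO negative control.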
`CC(C)Oc1cccc(NC(=O)c2ccccc2C(F)(F)F)c1` was tested, and the outcome was “inactive”.
With `COCC(C)N(C(=O)CCl)c1c(C)csc1C` (stereo not given) the outcome was “inactive”.
For `CC(C)N1C(=O)N(c2ccccc2)CSC1=NC(C)(C)C`, the outcome was “inactive”.
In the case of `O=C(Nc1ccccc1-c1ccc(Cl)cc1)c1cccnc1Cl`, the outcome is reported as “inactive”.
In the case of `Nc1c(Cl)c(F)nc(OCC(=O)O)c1Cl`, the outcome is reported as “inactive”.
With `CCCN(CC)CC1COC2(CCC(C(C)(C)C)CC2)O1` (stereo not given) the outcome was “inactive”.
For `Clc1cccc(C(Cl)(Cl)Cl)n1`, the outcome was “inactive”.
In the case of `CCNC(=O)NC(=O)C(C#N)=NOC`, the outcome is reported as “inactive”.
In the case of `CCCCOCN(C(=O)CCl)c1c(CC)cccc1CC`, the AC50 is reported as 71.3 µM (active).
In the case of `COC(=O)NS(=O)(=O)c1ccc(N)cc1`, the outcome is reported as “inactive”.
For `COc1cc(OC)nc(NC(=O)NS(=O)(=O)c2ncccc2OCC(F)(F)F)n1`, the outcome was “inactive”.
In the case of `CCN(CC)c1nc(C)cc(OP(=S)(OC)OC)n1`, the outcome is reported as “inactive”.
With `N#Cc1c(Cl)cccc1Cl` the outcome was “inactive”.
For `CN/C(=N\[N+](=O)[O-])NCc1cnc(Cl)s1`, the outcome was “inactive”.
`CC(C)C1(C)N=C(c2ncccc2C(=O)O)NC1=O` (stereo not given) was tested, and the outcome was “inactive”.
In the case of `COCC(=O)N(c1c(C)cccc1C)C(C)C(=O)OC` (stereo not given), the outcome is reported as “inactive”.
For `COP(=O)(OC)O/C(C)=C/C(=O)N(C)C`, the outcome was “inactive”.
`Nc1cnn(-c2ccccc2)c(=O)c1Cl` was tested, and the outcome was “inactive”.
For `N#CN=C1SCCN1Cc1ccc(Cl)nc1`, the outcome was “inactive”.
